HTT aggregate: mutant huntingtin aggregation inhibition. 220,000 compounds, 1.1% hits. PC12 HttQ103-GFP aggregates, Acumen cytometry, 40 h. Potency, µM (highest dose often 46.1 µM), inactives show top-dose activity change, negative = inhibition, most hits filed as inhibitors; note: % is set by controls: 0 for no effect and ±100 for the full control effect; nearly all actives have a fitted effect of over 60% in size
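Ecdysone-promoter PC12 model expressing HTT exon 1 Q103 fused to GFP, induced by tebufenozide at 100 nM final. Compounds titrated; aggregates sized 1–25 µm scored on a 488 nm laser cytometer.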
HTT ATP protect: protects HTT-Q103 PC12 cells, measured by ATP; PC12 HTT-Q103 induced, cytoprotection, ATP luminescence, 40 h; Potency, µM (highest dose often 56.4 µM), for the others: cytoprotection (ATP increase), actives largely listed as activators; 230,000 compounds, 0.14% hits; AID 1471; note: % of control where 0% means no effect; nearly all actives have a fitted effect of over 45% in size
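PC12 cells with ecdysone-inducible HTT exon 1 Q103-GFP, induced with 100 nM tebufenozide and co-treated with library compounds in a dose series (1536-well, 1500 cells/well). Cytoprotection read as ATP content by ATPlite luminescence.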
ERK EGF block: inhibitors of EGF-stimulated ERK signaling pathway. HEK293-V1b, EGF-stimulated phospho-ERK AlphaScreen. Potency, µM (top dose mostly 11.5 µM), for inactives: at the top dose activity change, negative = inhibition, usual class: inhibitors. 130,000 compounds, 0.41% hits. AID 1454;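 note: plate controls were stimulated vehicle wells for no effect and unstimulated vehicle basal for full effect; nearly all actives have a fitted effect of over 55% in size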
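Stably V1b-transfected HEK293 cells; 30 min compound, then EGF 25 nM final for 5 min at 37C; 10 min lysis; phospho-ERK by AlphaScreen after 5 hr beads at room temperature.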
* hit, by the source's call; [ ] = dose if it differs, or a comment. In the library only some 1.4% were active in any assay of this set; here they are far more common. Calls come from the whole dose curve; as a rule, active = well fitted curve in the direction sought with a large enough effect; inconclusive = small, poorly fitted or top-dose-only effect, or another doubt; inactive = no such curve, though single readings can be large; an effect the other way counts as inactive or inconclusive. Potency is the fitted concentration of half-maximal effect.

How did CN[C@@H]1[C@H](O)[C@H](NC)[C@@H]2O[C@]3(O)C(=O)C[C@@H](C)O[C@H]3O[C@@H]2[C@H]1O do in these assays?
HTT ATP protect: 51%

What do the screens show for `COc1ccc(/C=C/C(=O)c2ccc(C)s2)cc1`?
HTT ATP protect: 3%[1.9 µM]; ERK EGF block: -3%

How did COC(=O)c1ccccc1NC(=O)COC(=O)c1ccccc1N=Nc1ccc(N(C)C)cc1 do in these assays?
HTT aggregate: 6.3µM*; HTT ATP protect: -43%[10 µM]; ERK EGF block: 14µM*

Results for O=C(Nc1ccccc1)N1CC2(CCN(S(=O)(=O)c3ccccc3)CC2)C1 ?
HTT ATP protect: -17%; ERK EGF block: 10%

What do the screens show for `NC(N)=NCCC[C@H](NC(=O)CC1(CC(=O)N2CCN(C3c4ccccc4NC(=O)c4ccccc43)CC2)CCCC1)C(=O)NCCn1c(=O)n(-c2ccccc2)n(-c2ccccc2)c1=O` (some centres not stated)?
HTT ATP protect: 27%; ERK EGF block: 2%

What do the screens show for `N#Cc1ccccc1Sc1ccccc1N`?
HTT aggregate: 16%; HTT ATP protect: 7%

What do the screens show for `c1ccc(CSc2ccc(-c3cccs3)nn2)cc1`?
HTT aggregate: 11%; HTT ATP protect: 5%[10 µM]; ERK EGF block: 6%

What do the screens show for `COC(=O)[C@@]1(Cc2ccc(OC)cc2)[C@@H]2C(=CC(=O)[C@H]2CC(=O)C(=O)N2CCCC2)CN1C(=O)c1ccccc1`?
HTT aggregate: inconclusive; HTT ATP protect: 7.1µM*; ERK EGF block: -5%

How did CCOc1ccccc1CNS(=O)(=O)c1ccc2[nH]c(=O)sc2c1 do in these assays?
HTT aggregate: 13µM*; HTT ATP protect: -10%

How did CC(C)(C)C(=O)/C(=C\c1ccc([N+](=O)[O-])cc1)n1cncn1 do in these assays?
HTT aggregate: 5µM*; HTT ATP protect: inconclusive; ERK EGF block: 6%

How did COc1ccc(OCCn2c(NC(=O)c3ccco3)nc3ccccc32)cc1 do in these assays?
HTT aggregate: 10µM*; HTT ATP protect: 17%

How did CC1=NN(c2ccccc2)C(=O)/C1=C/c1cn(C)c2ccccc12 do in these assays?
HTT aggregate: -10%[9.22 µM]; HTT ATP protect: -26%[10 µM]; ERK EGF block: inconclusive

Results for Cc1cccc(-c2nnc3sc(-c4ccccc4C)nn23)c1 ?
HTT aggregate: 11µM*; HTT ATP protect: -31%[0.074 µM]

What do the screens show for `O=C(O)[C@@H]1CCCN1Cc1ccc2c(c1)OCO2`?
HTT ATP protect: 3%[10 µM]

Results for Cc1ccc(-n2nnnc2SCC(=O)Nc2cccc(NC(=O)c3ccco3)c2)cc1C ?
HTT aggregate: 10µM*; HTT ATP protect: -29%[10 µM]

How did NC(N)=N/N=C/c1cc([N+](=O)[O-])ccc1O do in these assays?
HTT aggregate: 4%; HTT ATP protect: -3%[10 µM]; ERK EGF block: 3%

What do the screens show for `Cc1ccc(S(=O)(=O)/N=C2/C=C(Sc3ncn[nH]3)C(=O)c3ccccc32)c(C)c1`?
HTT aggregate: 5µM*; HTT ATP protect: -19%[10 µM]; ERK EGF block: -4%

Results for COc1ccc(-n2c(-c3ccc(Cl)cc3)c[n+]3c2CCc2ccccc2-3)cc1 ?
HTT aggregate: 13µM*; HTT ATP protect: -68%; ERK EGF block: 8%

How did C[C@@]12C(=O)OC(=O)[C@@]1(C)[C@H]1CC[C@@H]2O1 do in these assays?
HTT ATP protect: -51%

How did N#C/C(=C\c1ccco1)C(=O)NCc1ccccc1 do in these assays?
HTT aggregate: 11%; HTT ATP protect: 4%[10 µM]; ERK EGF block: -3%

How did CNC(=S)Nc1cccc2[nH]ncc12 do in these assays?
HTT aggregate: 11%; HTT ATP protect: 11%[10 µM]

How did CCOC(=O)c1ccc(Nc2ncnc3ccc(C)cc23)cc1 do in these assays?
HTT aggregate: -17%; HTT ATP protect: -10%

What do the screens show for `COCC1=C2c3ccccc3[C@H](C[N+](=O)[O-])C(C(=O)OC)(C(=O)OC)C[C@@H]2n2c(=O)n(-c3ccccc3)c(=O)n2C1`?
HTT ATP protect: 22%; ERK EGF block: -12%

Results for CCn1c(C)nc2cc(S(=O)(=O)C(F)(F)C(F)C(F)(F)F)ccc21 (configuration not stated) ?
HTT aggregate: 7.1µM*; HTT ATP protect: -37%

How did Cc1nc(N2CCOCC2)c2nc(-c3ccccc3)n(CC(C)(C)CN(C)C)c2n1 do in these assays?
HTT ATP protect: 8%; ERK EGF block: 1%

What do the screens show for `CCCNC(=O)c1c(N)n(-c2ccc3c(c2)OCO3)c2nc3ccccc3nc12`?
HTT aggregate: 3%; HTT ATP protect: -25%

How did N#Cc1nccnc1S(=O)(=O)c1cccs1 do in these assays?
HTT aggregate: -39%[9.22 µM]; HTT ATP protect: -22%[10 µM]; ERK EGF block: inconclusive

How did Nc1cc2ccncc2c2ccccc12 do in these assays?
HTT aggregate: 0.35µM*; HTT ATP protect: 20%[10 µM]; ERK EGF block: -4%[57.5 µM]

Results for Fc1ccc(N2CCN(Cc3nnc(-c4ccccc4)o3)CC2)cc1 ?
HTT aggregate: 25%; HTT ATP protect: 14%[10 µM]; ERK EGF block: 0%

How did COc1ccc(OC)c(-c2ccccc2/C=N/NS(=O)(=O)c2ccc(C)cc2)c1 do in these assays?
HTT ATP protect: -20%[10 µM]

Results for c1nc(N2CCOCC2)c2cc(-c3ccoc3)ccc2n1 ?
HTT ATP protect: -81%

What do the screens show for `CC1CN(S(=O)(=O)c2cccc3cnccc23)CCN1` (configuration not stated)?
ERK EGF block: -4%

How did O=C(Nc1cccc2[nH]ncc12)c1ccc(F)cc1 do in these assays?
HTT aggregate: 5µM*; HTT ATP protect: -15%

How did COc1ccc(OC2C=CC(C#Cc3ccccc3)OC2CO)cc1 (configuration not stated) do in these assays?
HTT ATP protect: -1%[10 µM]

What do the screens show for `c1cnc(N2CCN(Cc3c[nH]c4ccccc34)CC2)nc1`?
HTT aggregate: 11µM*; HTT ATP protect: -86%

How did Nc1c(O)ccc2c1C(=O)c1ccccc1C2=O do in these assays?
HTT aggregate: 3%; HTT ATP protect: -2%[10 µM]; ERK EGF block: 28µM*

What do the screens show for `Oc1cc(O)cc(/C=C\c2ccc(O)c(O)c2)c1`?
HTT ATP protect: -32%[1.9 µM]

How did Cc1ccc(C(=O)Nc2ccnc(-c3cccnc3)n2)cc1 do in these assays?
HTT aggregate: -10%; HTT ATP protect: 1%[10 µM]; ERK EGF block: -1%

How did CC(=O)Nc1ccc(Nc2nc(C)c([N+](=O)[O-])c(Nc3ccccc3)n2)cc1 do in these assays?
HTT aggregate: inconclusive; HTT ATP protect: 9%[10 µM]; ERK EGF block: 32µM*

How did CCCSc1nnc(Sc2nnnn2-c2ccccc2)s1 do in these assays?
HTT aggregate: 22µM*; HTT ATP protect: -58%[10 µM]

What do the screens show for `COc1ccc(C(=O)N2CCC3(CCN(C(=O)Nc4ccccc4)CC3)CC2)cc1`?
HTT ATP protect: -4%; ERK EGF block: 12%

What do the screens show for `CCN1C(=O)C=CC1=O`?
HTT ATP protect: 8%[1.9 µM]; ERK EGF block: -4%

Results for O=C(Nc1ncc([N+](=O)[O-])s1)c1cccc([N+](=O)[O-])c1 ?
HTT aggregate: 10%[9.22 µM]; HTT ATP protect: -6%[10 µM]; ERK EGF block: -11%[57.5 µM]

Results for CNC(=O)c1cc2c(cn1)[nH]c1ccccc12 ?
HTT ATP protect: -103%; ERK EGF block: 13%

High-throughput results (PubChem BioAssay)
